VCAM1 TNFa pot: TNF alpha stimulated VCAM1 expression potentiation | HUVEC TNFa-stimulated VCAM-1 immunofluorescence, high-content imaging; scaled per plate to unstimulated/TNFa-only wells | activation, % at 2 µM | 93,000 tested, 0.19% active;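 active = activation above the screen mean plus 3 SD, with well images confirming the hit on visual review, cut at about 28% in these data, passing the limit was not always enough; inconclusive = activation above that limit but images do not confirm it; inactive = activation not above that limit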;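 note: signal is the number of cytoplasmic VCAM-1 stained grains per positive cell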
VCAM1 pot conf: potentiators of TNFa-induced VCAM1 expression, confirmation, imaging, HUVEC, triplicate retest. activation, % at 2 µM. 230 tested, under 10 active. HUVEC TNFa-stimulated VCAM-1 immunofluorescence imaging. shares compounds with VCAM1 TNFa pot. AID 1034;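 active = activation above 30% in triplicate retests at 2 µM, then confirmed by visual review of the well images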;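 note: scaled per plate between unstimulated and TNFa-stimulated DMSO control wells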
* hit, by the source's call; ? = inconclusive. The sample as a whole holds a higher share of hits than the screen did.

SMILES	VCAM1 TNFa pot	others
Cc1ccc(-c2nnn(CC(=O)N(Cc3ccco3)C(C(=O)NC3CCCC3)c3cccs3)n2)o1 (stereo unspecified)	-3
C=CCn1c(SCc2nc3ccccc3c(=O)[nH]2)nnc1-c1cc2cc(Cl)ccc2o1	1
COc1ccc(NS(=O)(=O)c2ccc(C)c(C(=O)O)c2)cc1	-7
CCOC(=O)c1ccc(NC(=O)CC2SC(=NC)N(C)C2=O)cc1 (stereo unspecified)	-18
CN(CCOC(=O)c1ccc2c(c1)OCCO2)Cc1ccccc1	-22
CCC1(COC(NC(=O)c2cccnc2)(C(F)(F)F)C(F)(F)F)COC1	4
COc1ccc(OC)c(-n2c(C)ccc2-c2ccc(S(C)(=O)=O)cc2)c1	-4
CC1=CC(C)(C)N(C(=O)C(C)N2C(=O)c3ccccc3C2=O)c2ccc(C)cc21 (stereo unspecified)	-7
CC(=O)Nc1cc(C(=O)N2CCN(C)CC2)ccc1Sc1ccc(C)cc1	-8
Cc1ccc(N(C)C(=O)N2CCN(S(=O)(=O)c3ccc(C)c(C)c3)CC2)cc1	-4
CCN(CC)C(=O)CSc1nc(N)c(C#N)c(-c2cccs2)c1C#N	-13
CCOc1ccccc1N(CC(=O)N1CCCCCC1)S(C)(=O)=O	2
CCc1c(C)nc(SC)n(CC#N)c1=O	-20
COc1ccc([C@H]2[C@@H](C#N)[C@H](C#N)N3CCCN23)cc1	35
Cc1ccccc1-c1nc(CN2CCC(C(=O)NCCCN3CC(C)CC(C)C3)CC2)c(C)o1 (stereo unspecified)	-43
CCOc1cnc(-c2ccc(OC)cc2)o1	0
O=C(c1ccccc1-c1nc(-c2ccc(Cl)cc2)no1)N1CCCC1	5
COc1ccccc1-n1cnc2cc(NS(=O)(=O)c3ccc(Br)cc3)ccc21	0
N#CC(c1cccc(Cl)c1)c1ccc2c(C(F)(F)F)cc(C(F)(F)F)nc2n1 (stereo unspecified)	-7
Cc1ccc(S(=O)(=O)c2c(C)cc(C)nc2Oc2cccc(C(F)(F)F)c2)cc1	-6
CCOC(=O)c1ccc(-n2c(=S)sc3c(=O)[nH]c(C)nc32)cc1	-87
O=S(=O)(C/C(=C/CO)S(=O)(=O)c1ccccc1)c1ccccc1	-86
CCN(CC)CC(C)OC(=O)COc1ccc(OC)cc1 (stereo unspecified)	33
O=C(Nc1cnn(C23CC4CC(CC(C4)C2)C3)c1)c1cnn2c(C(F)(F)F)cc(-c3ccco3)nc12	-8
NC(=O)c1cccc(S(=O)(=O)N2CC(c3ccccc3)CC2=O)c1 (stereo unspecified)	-1
SMILES	VCAM1 TNFa pot	others
c1ccc(-c2nnc3sc(-c4ccncc4)nn23)cc1	-7
O=c1c2ccccc2nc(/C=C/c2ccc([N+](=O)[O-])o2)n1CCCO	-58
O=C(N/N=C/c1ccccc1Cl)c1cccc(F)c1	56*	VCAM1 pot conf=-12
O=C(CCCOc1ccccc1)Nc1ccc2c(c1)OCCO2	-8
O=C(CC1NC2CCCCC2NC1=O)Nc1cccc(C(F)(F)F)c1 (stereo unspecified)	-1
CCN(CC)CC(C(=O)N(CC)CC)P(=O)(c1ccccc1)c1ccccc1 (stereo unspecified)	-6
O=C(CCC(=O)N1CCc2ccccc21)Nc1ccccc1	5
CC(C)(C)C(=O)N1CCN(c2c(Cl)cccc2[N+](=O)[O-])CC1	3
CCOC(=O)c1nnn(CC(=O)N2N=C(c3cccc4ccccc34)CC2c2ccccc2)c1C(=O)OCC (stereo unspecified)	-34
COc1nc(Nc2ccc(C(C)C)cc2)nc(OC)n1	47*	VCAM1 pot conf=0
C=CCOn1c(=O)c(=O)n(OCc2ccccc2)c2ccccc21	96*	VCAM1 pot conf=-15
Cc1cc(C)n(-c2ccc(C(=O)OCC(=O)Nc3ccc(Cl)c(S(=O)(=O)N(C)C)c3)cc2)n1	0
Cc1ccc(S(=O)(=O)CCc2nc3ccccc3s2)cc1C	8
Cc1nn(C(CC(=O)O)C(=O)O)c(C)c1Br (stereo unspecified)	7
CCOC(=O)Cc1nnc(NC(=O)COc2ccc(OC)cc2)s1	-1
CC1CCc2nn(CC(=O)Nc3c(F)cc(F)cc3Br)cc2C1 (stereo unspecified)	-7
CCOC(=O)c1sc(NC(=O)/C=C/c2cnn(CC)c2C)c(C(=O)OCC)c1C	-1
O=C(Oc1csc(=S)n1C(=O)c1ccccc1)c1ccccc1	-98
CC(C)c1ccc(NC(=O)c2ccc(Br)o2)cc1	1
Cc1nnc(NC(=O)c2cccc(F)c2)s1	3
Cc1ncoc1C(=O)Nc1ccc2c(c1)OCCO2	81*	VCAM1 pot conf=-10
O=C(CSc1nnc(Cc2ccccc2)n1-c1cccc(Cl)c1)N1CCOCC1	-2
Cc1cccc(NC(=O)c2cccc(N3C(=O)C4C5CCC(C5)C4C3=O)c2)c1C (stereo unspecified)	-2
CC(C)C(=O)Nc1ccc(C(=O)NNC(=O)NC2CCCCC2)cc1	-36
CCOC(=O)CC(=O)CSc1nc2c(C)c(C)ccc2cc1C	51*	VCAM1 pot conf=-10
SMILES	VCAM1 TNFa pot	others
CC(C)(C)OC(=O)N1CC(O)CC1C(=O)OCC(=O)c1ccccc1 (stereo unspecified)	21
Cn1c(/N=C/c2c[nH]c3ccccc23)nc2ccccc21	-6
Cc1cc(C(=O)OCC(=O)NC2CCCCC2)c(C)o1	-16
O=C1CSC(c2ccccn2)N1c1ccccc1 (stereo unspecified)	34*	VCAM1 pot conf=-16
O=C(CCn1nnc(-c2cccs2)n1)N1CCc2ccccc2C1	36*	VCAM1 pot conf=2
Cc1ccc(/C=C2/SC(=S)N(CC(=O)Nc3ncc(Cc4ccc(C)cc4)s3)C2=O)cc1	0
CCOC(=O)N1CCC(NC(=O)c2cc(S(=O)(=O)N3CCCC3)cn2C)CC1	43*	VCAM1 pot conf=-5
CCOc1ccc(-c2nnc3sc(COc4ccc(C)cc4)nn23)cc1	40*	VCAM1 pot conf=-17
CCOC(=O)N1CCN(CC(=O)Nc2ccc(C)c(Br)c2)CC1	-17
CC1=C(C(=O)Nc2cc(C)ccc2C)C(c2cccs2)NC(=S)N1 (stereo unspecified)	52*	VCAM1 pot conf=-11
CCOC(=O)c1cc(NC(=O)c2c(C)noc2C)cc(C(=O)OCC)c1	1
CC(C)(C)N1CC2(c3ccccc3)CN(C(C)(C)C)CC(c3ccccc3)(C1)C2=O	-2
COC(=O)NNC(=O)c1ccccc1C	6
CC(C)(C)c1ccc(/C=C/C(=O)NC2=NCCS2)cc1	-10
CCOC(=O)c1cnc2c(-c3ccccc3)cnn2c1N	?	VCAM1 pot conf=-4
CCCCS(=O)CC(O)COCC (stereo unspecified)	-25
Cc1ccc(S(=O)(=O)N2CCCC(C(=O)NCCc3ccc4c(c3)OCO4)C2)cc1 (stereo unspecified)	-1
CS(=O)(=O)N1CCCC(C(=O)NCc2ccc(F)cc2Cl)C1 (stereo unspecified)	-8
Cn1nc(C(F)(F)F)c(C(=O)Nc2ccc(F)cc2F)c1Sc1ccc(C(F)(F)F)cc1	6
N#Cc1c(NC(=O)CCC(=O)O)sc2c1CCCC2	?	VCAM1 pot conf=-13
O=C(O)c1cn(C2CC2)c2cc(N3CCOCC3)c(F)cc2c1=O	-5
COc1ccc(C(=O)N2CCN(S(=O)(=O)c3ccccc3)CC2)c(OC)c1	-8
O=C(CN(C(=O)Cn1nnc(-c2cccs2)n1)c1ccc2c(c1)OCCO2)NC1CCCCC1	56*	VCAM1 pot conf=-18
O=C(CN1C(=O)c2cccnc2C1=O)c1ccccc1	8
O=C(O)c1[nH]nc2c1COc1ccccc1-2	-14
Cc1ccccc1CSc1nncn1N	-13

Screening results from PubChem.
